# According to the supplement of paper PMC4466140:
# B1: unnamed (peptide)
# chain: ATKSASPTLPTRRSR
# Target: AgAbp1
# Assay: SPOT peptide array binding signal intensity (averaged, normalized) (arbitrary units (background-subtracted, floor 0; scale differs between SH3 domains)); higher = stronger binding of the SH3 domain to the peptide
# Method in brief: (§1)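 Binding signal refers to normalized, background-subtracted spot intensity averaged over replicates, expressed in arbitrary units that differ between domains. GST-fused SH3 domains from four yeast species were incubated at 10 μg/ml overnight at 4°C on cellulose membranes of synthetic 15-mer peptides with cysteines replaced by serines. Bound protein was detected with anti-GST antibody, an HRP anti-mouse secondary and luminol, and quantified with Genespotter.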
row,Binder,SPOT peptide array binding signal intensity
1,B1,938

# Target: AgBbc1
# Assay: as above
# Method in brief: as §1
row,Binder,SPOT peptide array binding signal intensity
1,B1,899

# Target: AgBem1-D1
# Assay: as above
# Method in brief: as §1
row,Binder,SPOT peptide array binding signal intensity
1,B1,133

# Target: AgBzz1-D1
# Assay: as above
# Method in brief: as §1
row,Binder,SPOT peptide array binding signal intensity
1,B1,99.5

# Target: AgBzz1-D2
# Assay: as above
# Method in brief: as §1
row,Binder,SPOT peptide array binding signal intensity
1,B1,45

# Target: AgCyk3
# Assay: as above
# Method in brief: as §1
row,Binder,SPOT peptide array binding signal intensity
1,B1,2

# Target: AgFus1
# Assay: as above
# Method in brief: as §1
row,Binder,SPOT peptide array binding signal intensity
1,B1,28

# Target: AgHof1
# Assay: as above
# Method in brief: as §1
row,Binder,SPOT peptide array binding signal intensity
1,B1,180

# Target: AgHse1
# Assay: as above
# Method in brief: as §1
row,Binder,SPOT peptide array binding signal intensity
1,B1,114

# Target: AgLsb1
# Assay: as above
# Method in brief: as §1
row,Binder,SPOT peptide array binding signal intensity
1,B1,18.5

# Target: AgLsb4
# Assay: as above
# Method in brief: as §1
row,Binder,SPOT peptide array binding signal intensity
1,B1,1800

# Target: AgMyo5
# Assay: as above
# Method in brief: as §1
row,Binder,SPOT peptide array binding signal intensity
1,B1,5.5

# Target: AgNbp2
# Assay: as above
# Method in brief: as §1
row,Binder,SPOT peptide array binding signal intensity
1,B1,39.5

# Target: AgRvs167
# Assay: as above
# Method in brief: as §1
row,Binder,SPOT peptide array binding signal intensity
1,B1,192

# Target: AgSho1
# Assay: as above
# Method in brief: as §1
row,Binder,SPOT peptide array binding signal intensity
1,B1,≤ 0

# Target: AgSla1-D1-D2
# Assay: as above
# Method in brief: as §1
row,Binder,SPOT peptide array binding signal intensity
1,B1,74.5

# Target: AgSla1-D3
# Assay: as above
# Method in brief: as §1
row,Binder,SPOT peptide array binding signal intensity
1,B1,11.8

# Target: CaAbp1-D1
# Assay: as above
# Method in brief: as §1
row,Binder,SPOT peptide array binding signal intensity
1,B1,434

# Target: CaAbp1-D2
# Assay: as above
# Method in brief: as §1
row,Binder,SPOT peptide array binding signal intensity
1,B1,1090

# Target: CaBbc1
# Assay: as above
# Method in brief: as §1
row,Binder,SPOT peptide array binding signal intensity
1,B1,986

# Target: CaBem1-D1
# Assay: as above
# Method in brief: as §1
row,Binder,SPOT peptide array binding signal intensity
1,B1,51

# Target: CaBzz1-D1
# Assay: as above
# Method in brief: as §1
row,Binder,SPOT peptide array binding signal intensity
1,B1,223

# Target: CaBzz1-D2
# Assay: as above
# Method in brief: as §1
row,Binder,SPOT peptide array binding signal intensity
1,B1,195

# Target: CaCyk3
# Assay: as above
# Method in brief: as §1
row,Binder,SPOT peptide array binding signal intensity
1,B1,56

# Target: CaFus1
# Assay: as above
# Method in brief: as §1
row,Binder,SPOT peptide array binding signal intensity
1,B1,35

# Target: CaHof1
# Assay: as above
# Method in brief: as §1
row,Binder,SPOT peptide array binding signal intensity
1,B1,4

# Target: CaHse1
# Assay: as above
# Method in brief: as §1
row,Binder,SPOT peptide array binding signal intensity
1,B1,8.75

# Target: CaLsb1
# Assay: as above
# Method in brief: as §1
row,Binder,SPOT peptide array binding signal intensity
1,B1,0.75

# Target: CaLsb4
# Assay: as above
# Method in brief: as §1
row,Binder,SPOT peptide array binding signal intensity
1,B1,6350

# Target: CaMyo5
# Assay: as above
# Method in brief: as §1
row,Binder,SPOT peptide array binding signal intensity
1,B1,6

# Target: CaNbp2
# Assay: as above
# Method in brief: as §1
row,Binder,SPOT peptide array binding signal intensity
1,B1,77

# Target: CaRvs167
# Assay: as above
# Method in brief: as §1
row,Binder,SPOT peptide array binding signal intensity
1,B1,607

# Target: CaRvs167-3
# Assay: as above
# Method in brief: as §1
row,Binder,SPOT peptide array binding signal intensity
1,B1,9.25

# Target: CaSho1
# Assay: as above
# Method in brief: as §1
row,Binder,SPOT peptide array binding signal intensity
1,B1,23

# Target: CaSla1-D1-D2
# Assay: as above
# Method in brief: as §1
row,Binder,SPOT peptide array binding signal intensity
1,B1,1430

# Target: CaSla1-D3
# Assay: as above
# Method in brief: as §1
row,Binder,SPOT peptide array binding signal intensity
1,B1,1.75

# Target: ScAbp1
# Assay: as above
# Method in brief: as §1
row,Binder,SPOT peptide array binding signal intensity
1,B1,192

# Target: ScBbc1
# Assay: as above
# Method in brief: as §1
row,Binder,SPOT peptide array binding signal intensity
1,B1,405

# Target: ScBem1-D1
# Assay: as above
# Method in brief: as §1
row,Binder,SPOT peptide array binding signal intensity
1,B1,30

# Target: ScBzz1-D1
# Assay: as above
# Method in brief: as §1
row,Binder,SPOT peptide array binding signal intensity
1,B1,95

# Target: ScBzz1-D2
# Assay: as above
# Method in brief: as §1
row,Binder,SPOT peptide array binding signal intensity
1,B1,52

# Target: ScCyk3
# Assay: as above
# Method in brief: as §1
row,Binder,SPOT peptide array binding signal intensity
1,B1,32

# Target: ScFus1
# Assay: as above
# Method in brief: as §1
row,Binder,SPOT peptide array binding signal intensity
1,B1,14

# Target: ScHof1
# Assay: as above
# Method in brief: as §1
row,Binder,SPOT peptide array binding signal intensity
1,B1,3.5

# Target: ScHse1
# Assay: as above
# Method in brief: as §1
row,Binder,SPOT peptide array binding signal intensity
1,B1,172

# Target: ScLsb1
# Assay: as above
# Method in brief: as §1
row,Binder,SPOT peptide array binding signal intensity
1,B1,651

# Target: ScLsb2
# Assay: as above
# Method in brief: as §1
row,Binder,SPOT peptide array binding signal intensity
1,B1,13.5

# Target: ScLsb3
# Assay: as above
# Method in brief: as §1
row,Binder,SPOT peptide array binding signal intensity
1,B1,5480

# Target: ScLsb4
# Assay: as above
# Method in brief: as §1
row,Binder,SPOT peptide array binding signal intensity
1,B1,2750

# Target: ScMyo3
# Assay: as above
# Method in brief: as §1
row,Binder,SPOT peptide array binding signal intensity
1,B1,1.5

# Target: ScMyo5
# Assay: as above
# Method in brief: as §1
row,Binder,SPOT peptide array binding signal intensity
1,B1,5

# Target: ScNbp2
# Assay: as above
# Method in brief: as §1
row,Binder,SPOT peptide array binding signal intensity
1,B1,63.5

# Target: ScPex13
# Assay: as above
# Method in brief: as §1
row,Binder,SPOT peptide array binding signal intensity
1,B1,511

# Target: ScRvs167
# Assay: as above
# Method in brief: as §1
row,Binder,SPOT peptide array binding signal intensity
1,B1,1320

# Target: ScSho1
# Assay: as above
# Method in brief: as §1
row,Binder,SPOT peptide array binding signal intensity
1,B1,65.5

# Target: ScSla1-D1-D2
# Assay: as above
# Method in brief: as §1
row,Binder,SPOT peptide array binding signal intensity
1,B1,726

# Target: ScSla1-D3
# Assay: as above
# Method in brief: as §1
row,Binder,SPOT peptide array binding signal intensity
1,B1,25.8

# Target: SpAbp1-D1
# Assay: as above
# Method in brief: as §1
row,Binder,SPOT peptide array binding signal intensity
1,B1,356

# Target: SpBbc1
# Assay: as above
# Method in brief: as §1
row,Binder,SPOT peptide array binding signal intensity
1,B1,27

# Target: SpBzz1-D1
# Assay: as above
# Method in brief: as §1
row,Binder,SPOT peptide array binding signal intensity
1,B1,366

# Target: SpBzz1-D2
# Assay: as above
# Method in brief: as §1
row,Binder,SPOT peptide array binding signal intensity
1,B1,1

# Target: SpCyk3
# Assay: as above
# Method in brief: as §1
row,Binder,SPOT peptide array binding signal intensity
1,B1,3

# Target: SpHof1
# Assay: as above
# Method in brief: as §1
row,Binder,SPOT peptide array binding signal intensity
1,B1,732

# Target: SpHof1-2
# Assay: as above
# Method in brief: as §1
row,Binder,SPOT peptide array binding signal intensity
1,B1,83

# Target: SpHof1-3
# Assay: as above
# Method in brief: as §1
row,Binder,SPOT peptide array binding signal intensity
1,B1,110

# Target: SpHse1
# Assay: as above
# Method in brief: as §1
row,Binder,SPOT peptide array binding signal intensity
1,B1,77

# Target: SpLsb1
# Assay: as above
# Method in brief: as §1
row,Binder,SPOT peptide array binding signal intensity
1,B1,90

# Target: SpLsb4
# Assay: as above
# Method in brief: as §1
row,Binder,SPOT peptide array binding signal intensity
1,B1,7440

# Target: SpMyo1
# Assay: as above
# Method in brief: as §1
row,Binder,SPOT peptide array binding signal intensity
1,B1,46.8

# Target: SpNbp2
# Assay: as above
# Method in brief: as §1
row,Binder,SPOT peptide array binding signal intensity
1,B1,21.5

# Target: SpPex13
# Assay: as above
# Method in brief: as §1
row,Binder,SPOT peptide array binding signal intensity
1,B1,17

# Target: SpRvs167
# Assay: as above
# Method in brief: as §1
row,Binder,SPOT peptide array binding signal intensity
1,B1,2470

# Target: SpSla1-D1-D2
# Assay: as above
# Method in brief: as §1
row,Binder,SPOT peptide array binding signal intensity
1,B1,334

# Target: SpSla1-D3
# Assay: as above
# Method in brief: as §1
row,Binder,SPOT peptide array binding signal intensity
1,B1,≤ 0
